The values below come from publication PMC11006913.

Common to all, as to test: PBM; 200 nM protein, PBS
Common to all, as to details: dsDNA, one strand shown

Test [1] deals with CRX (Homo sapiens, UniProt O43186 26-111).
The target in test [2] is HOXB9 (Homo sapiens, UniProt P17482 171-250, T197M).
Test [3] addresses T1, SIX6 (Homo sapiens, UniProt O95475 114-200, L167I).
T1 sequence: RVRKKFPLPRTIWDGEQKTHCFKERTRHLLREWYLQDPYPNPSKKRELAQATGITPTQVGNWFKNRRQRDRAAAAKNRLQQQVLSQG

In test [4] the target is T2, SIX6 (Homo sapiens, UniProt O95475 114-200, L143V).
T2 sequence: T1 sequence with L30V, I54L

The target of test [5] is T3, SIX6 (Homo sapiens, UniProt O95475 114-200, H141N).
T3 sequence: T1 sequence with H28N, I54L

Test [6] concerns the target T4, SIX6 (Homo sapiens, UniProt O95475 114-200, T165P).
T4 sequence: T1 sequence with T52P, I54L

Test [7] deals with T5, SIX6 (Homo sapiens, UniProt O95475 114-200, L167M).
T5 sequence: T1 sequence with I54M

For test [8], the target named is T6, SIX6 (Homo sapiens, UniProt O95475 114-200, L143M).
T6 sequence: T1 sequence with L30M, I54L

Test [9] has as its target T7, SIX6 (Homo sapiens, UniProt O95475 114-200, L143I).
T7 sequence: T1 sequence with L30I, I54L

Test [10] has as its target T8, SIX6 (Homo sapiens, UniProt O95475 114-200, T165G).
T8 sequence: T1 sequence with T52G, I54L

Test [11] concerns the target HOXA2 (Homo sapiens, UniProt O43364 129-215, R185T).
Test [12] addresses HOXB9 (Homo sapiens, UniProt P17482 171-250).
Test [13] deals with T9, SIX6 (Homo sapiens, UniProt O95475 114-200, T139Q).
T9 sequence: T1 sequence with T26Q, I54L

The target in test [14] is CRX (Homo sapiens, UniProt O43186 26-111, E42D).
Test [15] addresses ALX3 (Homo sapiens, UniProt O95076 139-225, N203Q).
The target in test [16] is T10, SIX6 (Homo sapiens, UniProt O95475 114-200, T165A).
T10 sequence: T1 sequence with T52A, I54L

For test [17], the target named is HOXA2 (Homo sapiens, UniProt O43364 129-215, R185K).
Test [18] has as its target T11, SIX6 (Homo sapiens, UniProt O95475 114-200, L167V).
T11 sequence: T1 sequence with I54V

For test [19], the target named is ALX3 (Homo sapiens, UniProt O95076 139-225).
Test [20] concerns the target T12, SIX6 (Homo sapiens, UniProt O95475 114-200).
T12 sequence: T1 sequence with I54L

Test [21] concerns the target ALX3 (Homo sapiens, UniProt O95076 139-225, L168Q).
Test [22] concerns the target T13, SIX6 (Homo sapiens, UniProt O95475 114-200, T165I).
T13 sequence: T1 sequence with T52I, I54L

Test [23] has as its target HOXB9 (Homo sapiens, UniProt P17482 171-250, R186Q).
The target in test [24] is ALX3 (Homo sapiens, UniProt O95076 139-225, L168V).
Test [25] concerns the target HOXA2 (Homo sapiens, UniProt O43364 129-215, Y150S).
The target of test [26] is CRX (Homo sapiens, UniProt O43186 26-111, R41L).
Test [27] deals with ALX3 (Homo sapiens, UniProt O95076 139-225, N203S).
Test [28] has as its target HOXA2 (Homo sapiens, UniProt O43364 129-215).
The target of test [29] is HOXA7 (Homo sapiens, UniProt P31268 116-202).
Test [30] has as its target HOXA7 (Homo sapiens, UniProt P31268 116-202, W177C).
Test [31] has as its target T14, VENTX (Homo sapiens, UniProt O95231 78-163, R121Q).
T14 sequence: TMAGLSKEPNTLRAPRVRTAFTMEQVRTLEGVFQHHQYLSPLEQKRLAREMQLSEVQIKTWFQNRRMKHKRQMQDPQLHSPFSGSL

Test [32] concerns the target T15, VENTX (Homo sapiens, UniProt O95231 78-163).
T15 sequence: T14 sequence with Q44R

Test [33] concerns the target T16, VENTX (Homo sapiens, UniProt O95231 78-163, Y115F).
T16 sequence: T14 sequence with Y38F, Q44R

Test [34] concerns the target PITX2 (Homo sapiens, UniProt Q99697 72-157).
Test [35] has as its target HOXC9 (Homo sapiens, UniProt P31274 178-260, K195R).
In test [36] the target is ALX4 (Homo sapiens, UniProt Q9H161 200-286).
Test [37] deals with ALX4 (Homo sapiens, UniProt Q9H161 200-286, Q225E).
The target in test [38] is HOXC9 (Homo sapiens, UniProt P31274 178-260).
The target of test [39] is HOXC9 (Homo sapiens, UniProt P31274 178-260, R193K).
The target in test [40] is HOXC9 (Homo sapiens, UniProt P31274 178-260, R222W).

Changes are numbered by the printed parent chain.

Chain of CRX (Homo sapiens, UniProt O43186 26-111, E42D) (O43186 26-111 E42D): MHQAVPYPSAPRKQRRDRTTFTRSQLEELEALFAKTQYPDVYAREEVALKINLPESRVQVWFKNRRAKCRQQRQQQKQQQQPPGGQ
Chain of CRX (Homo sapiens, UniProt O43186 26-111) (O43186 26-111): as the sequence (O43186 26-111 E42D) above, with D17E counted along it
Chain of CRX (Homo sapiens, UniProt O43186 26-111, R41L) (O43186 26-111 R41L): as the sequence (O43186 26-111 E42D) above, with R16L, D17E counted along it
Chain of HOXC9 (Homo sapiens, UniProt P31274 178-260, R193K) (P31274 178-260 R193K): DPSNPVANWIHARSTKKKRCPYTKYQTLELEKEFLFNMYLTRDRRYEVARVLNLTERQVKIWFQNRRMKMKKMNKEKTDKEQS
Chain of HOXB9 (Homo sapiens, UniProt P17482 171-250, R186Q) (P17482 171-250 R186Q): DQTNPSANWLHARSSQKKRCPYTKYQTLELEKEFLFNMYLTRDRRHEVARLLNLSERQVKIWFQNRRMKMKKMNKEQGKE
Chain of HOXB9 (Homo sapiens, UniProt P17482 171-250) (P17482 171-250): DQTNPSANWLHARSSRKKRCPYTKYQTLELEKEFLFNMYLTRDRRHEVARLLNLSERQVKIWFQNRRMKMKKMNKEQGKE
Chain of HOXC9 (Homo sapiens, UniProt P31274 178-260, K195R) (P31274 178-260 K195R): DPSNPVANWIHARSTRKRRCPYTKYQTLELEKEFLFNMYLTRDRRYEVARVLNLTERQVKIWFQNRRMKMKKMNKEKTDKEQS
Chain of HOXC9 (Homo sapiens, UniProt P31274 178-260, R222W) (P31274 178-260 R222W): as the sequence (P31274 178-260 R193K) above, with K16R, R45W counted along it
Chain of HOXC9 (Homo sapiens, UniProt P31274 178-260) (P31274 178-260): as the sequence (P31274 178-260 R193K) above, with K16R counted along it
Chain of ALX4 (Homo sapiens, UniProt Q9H161 200-286, Q225E) (Q9H161 200-286 Q225E): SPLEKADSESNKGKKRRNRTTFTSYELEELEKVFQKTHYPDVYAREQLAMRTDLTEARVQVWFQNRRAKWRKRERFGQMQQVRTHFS
Chain of ALX3 (Homo sapiens, UniProt O95076 139-225) (O95076 139-225): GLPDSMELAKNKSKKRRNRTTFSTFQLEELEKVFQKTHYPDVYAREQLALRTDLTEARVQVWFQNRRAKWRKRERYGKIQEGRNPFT
Chain of HOXA7 (Homo sapiens, UniProt P31268 116-202, W177C) (P31268 116-202 W177C): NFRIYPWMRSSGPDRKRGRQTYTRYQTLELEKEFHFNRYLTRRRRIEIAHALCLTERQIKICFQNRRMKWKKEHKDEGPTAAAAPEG
Chain of ALX3 (Homo sapiens, UniProt O95076 139-225, L168V) (O95076 139-225 L168V): as the sequence (O95076 139-225) above, with L30V counted along it
Chain of HOXA2 (Homo sapiens, UniProt O43364 129-215) (O43364 129-215): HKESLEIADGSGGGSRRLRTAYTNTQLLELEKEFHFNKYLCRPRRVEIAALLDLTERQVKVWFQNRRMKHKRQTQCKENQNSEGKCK
Chain of HOXA7 (Homo sapiens, UniProt P31268 116-202) (P31268 116-202): as the sequence (P31268 116-202 W177C) above, with C62W counted along it
Chain of HOXA2 (Homo sapiens, UniProt O43364 129-215, R185K) (O43364 129-215 R185K): as the sequence (O43364 129-215) above, with R57K counted along it
Chain of HOXB9 (Homo sapiens, UniProt P17482 171-250, T197M) (P17482 171-250 T197M): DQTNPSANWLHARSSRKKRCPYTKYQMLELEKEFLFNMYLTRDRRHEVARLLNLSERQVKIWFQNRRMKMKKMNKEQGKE
Chain of HOXA2 (Homo sapiens, UniProt O43364 129-215, Y150S) (O43364 129-215 Y150S): as the sequence (O43364 129-215) above, with Y22S counted along it
Chain of ALX4 (Homo sapiens, UniProt Q9H161 200-286) (Q9H161 200-286): as the sequence (Q9H161 200-286 Q225E) above, with E26Q counted along it
Chain of ALX3 (Homo sapiens, UniProt O95076 139-225, N203S) (O95076 139-225 N203S): as the sequence (O95076 139-225) above, with N65S counted along it
Chain of ALX3 (Homo sapiens, UniProt O95076 139-225, N203Q) (O95076 139-225 N203Q): as the sequence (O95076 139-225) above, with N65Q counted along it
Chain of ALX3 (Homo sapiens, UniProt O95076 139-225, L168Q) (O95076 139-225 L168Q): as the sequence (O95076 139-225) above, with L30Q counted along it
Chain of HOXA2 (Homo sapiens, UniProt O43364 129-215, R185T) (O43364 129-215 R185T): as the sequence (O43364 129-215) above, with R57T counted along it

Take CCAGGGGC: the binding signal in test [1] is 7.85 upbm affinity estimate (log intensity, higher = more binding, comparable within an allelic series); in [2], 8.38 upbm affinity estimate (log intensity, higher = more binding, comparable within an allelic series); in test [3], 8.79 upbm affinity estimate (log intensity, higher = more binding, comparable within an allelic series); in test [4] it was 8.71 upbm affinity estimate (log intensity, higher = more binding, comparable within an allelic series); in [5] it was 8.85 upbm affinity estimate (log intensity, higher = more binding, comparable within an allelic series); in [6] it was 8.79 upbm affinity estimate (log intensity, higher = more binding, comparable within an allelic series). Further, the binding signal was 8.77 upbm affinity estimate (log intensity, higher = more binding, comparable within an allelic series) in [7]; 8.78 upbm affinity estimate (log intensity, higher = more binding, comparable within an allelic series) in test [8]; 8.85 upbm affinity estimate (log intensity, higher = more binding, comparable within an allelic series) in [9]; 8.91 upbm affinity estimate (log intensity, higher = more binding, comparable within an allelic series) in [10]; 7.15 upbm affinity estimate (log intensity, higher = more binding, comparable within an allelic series) in [11]; 8.33 upbm affinity estimate (log intensity, higher = more binding, comparable within an allelic series) in test [12]. In addition, the binding signal in test [13] was 8.83 upbm affinity estimate (log intensity, higher = more binding, comparable within an allelic series); in test [14], 7.94 upbm affinity estimate (log intensity, higher = more binding, comparable within an allelic series); in test [15], 7.67 upbm affinity estimate (log intensity, higher = more binding, comparable within an allelic series); in test [16], 8.82 upbm affinity estimate (log intensity, higher = more binding, comparable within an allelic series); in [17], 10.2 upbm affinity estimate (log intensity, higher = more binding, comparable within an allelic series); in test [18] it was 8.8 upbm affinity estimate (log intensity, higher = more binding, comparable within an allelic series). Moreover, the binding signal was 7.59 upbm affinity estimate (log intensity, higher = more binding, comparable within an allelic series) in [19]; 8.88 upbm affinity estimate (log intensity, higher = more binding, comparable within an allelic series) in [20]; 7.73 upbm affinity estimate (log intensity, higher = more binding, comparable within an allelic series) in [21]; 8.84 upbm affinity estimate (log intensity, higher = more binding, comparable within an allelic series) in test [22]; 8.39 upbm affinity estimate (log intensity, higher = more binding, comparable within an allelic series) in test [23]; 7.75 upbm affinity estimate (log intensity, higher = more binding, comparable within an allelic series) in test [24]. The binding signal was 10.3 upbm affinity estimate (log intensity, higher = more binding, comparable within an allelic series) in test [25]; 8.19 upbm affinity estimate (log intensity, higher = more binding, comparable within an allelic series) in [26]; 7.65 upbm affinity estimate (log intensity, higher = more binding, comparable within an allelic series) in [27]; 7.27 upbm affinity estimate (log intensity, higher = more binding, comparable within an allelic series) in test [28].
For TGCGATAA, the binding signal in test [1] was 10.9 upbm affinity estimate (log intensity, higher = more binding, comparable within an allelic series); in test [29], 9.91 upbm affinity estimate (log intensity, higher = more binding, comparable within an allelic series); in test [14], 10.5 upbm affinity estimate (log intensity, higher = more binding, comparable within an allelic series); in test [30], 8.8 upbm affinity estimate (log intensity, higher = more binding, comparable within an allelic series); in test [26] it was 10.4 upbm affinity estimate (log intensity, higher = more binding, comparable within an allelic series).
For AGACTATC, the binding signal in [1] is 9.61 upbm affinity estimate (log intensity, higher = more binding, comparable within an allelic series); in [3], 10.2 upbm affinity estimate (log intensity, higher = more binding, comparable within an allelic series); in test [4] it was 9.83 upbm affinity estimate (log intensity, higher = more binding, comparable within an allelic series); in test [5], 10.2 upbm affinity estimate (log intensity, higher = more binding, comparable within an allelic series); in [6], 9.59 upbm affinity estimate (log intensity, higher = more binding, comparable within an allelic series); in [7], 9.99 upbm affinity estimate (log intensity, higher = more binding, comparable within an allelic series). For the same sequence, the binding signal in test [8] was 10.2 upbm affinity estimate (log intensity, higher = more binding, comparable within an allelic series); in test [10], 10.2 upbm affinity estimate (log intensity, higher = more binding, comparable within an allelic series); in test [13], 10.4 upbm affinity estimate (log intensity, higher = more binding, comparable within an allelic series); in [14], 9.51 upbm affinity estimate (log intensity, higher = more binding, comparable within an allelic series); in test [16] it was 10.1 upbm affinity estimate (log intensity, higher = more binding, comparable within an allelic series); in test [18] it was 10 upbm affinity estimate (log intensity, higher = more binding, comparable within an allelic series). Moreover, the binding signal in test [20] is 10.2 upbm affinity estimate (log intensity, higher = more binding, comparable within an allelic series); in [22], 10.1 upbm affinity estimate (log intensity, higher = more binding, comparable within an allelic series); in test [26] it was 9.45 upbm affinity estimate (log intensity, higher = more binding, comparable within an allelic series).
For CCCCTGGA, the binding signal is 8.32 upbm affinity estimate (log intensity, higher = more binding, comparable within an allelic series) in test [1]; 7.92 upbm affinity estimate (log intensity, higher = more binding, comparable within an allelic series) in [31]; 7.83 upbm affinity estimate (log intensity, higher = more binding, comparable within an allelic series) in [32]; 8.01 upbm affinity estimate (log intensity, higher = more binding, comparable within an allelic series) in test [33]; 8.46 upbm affinity estimate (log intensity, higher = more binding, comparable within an allelic series) in [14]; 8.4 upbm affinity estimate (log intensity, higher = more binding, comparable within an allelic series) in test [26].
Turning to AGATTAGC, the binding signal was 13 upbm affinity estimate (log intensity, higher = more binding, comparable within an allelic series) in [1]; 10.5 upbm affinity estimate (log intensity, higher = more binding, comparable within an allelic series) in test [31]; 10.4 upbm affinity estimate (log intensity, higher = more binding, comparable within an allelic series) in test [33]; 13.1 upbm affinity estimate (log intensity, higher = more binding, comparable within an allelic series) in [14]; 12.5 upbm affinity estimate (log intensity, higher = more binding, comparable within an allelic series) in test [34]; 12.7 upbm affinity estimate (log intensity, higher = more binding, comparable within an allelic series) in test [26].
Turning to AGGGGACC, the binding signal in test [1] was 8.1 upbm affinity estimate (log intensity, higher = more binding, comparable within an allelic series); in [35], 9.61 upbm affinity estimate (log intensity, higher = more binding, comparable within an allelic series); in test [36], 8.18 upbm affinity estimate (log intensity, higher = more binding, comparable within an allelic series); in test [37], 8.19 upbm affinity estimate (log intensity, higher = more binding, comparable within an allelic series); in [14], 8.22 upbm affinity estimate (log intensity, higher = more binding, comparable within an allelic series); in test [38], 9.69 upbm affinity estimate (log intensity, higher = more binding, comparable within an allelic series). Further, the binding signal is 9.54 upbm affinity estimate (log intensity, higher = more binding, comparable within an allelic series) in test [39]; 9.53 upbm affinity estimate (log intensity, higher = more binding, comparable within an allelic series) in test [40]; 8.23 upbm affinity estimate (log intensity, higher = more binding, comparable within an allelic series) in test [26].
For GGATTACA, the binding signal is 13.1 upbm affinity estimate (log intensity, higher = more binding, comparable within an allelic series) in test [1]; 9.08 upbm affinity estimate (log intensity, higher = more binding, comparable within an allelic series) in test [31]; 9.3 upbm affinity estimate (log intensity, higher = more binding, comparable within an allelic series) in test [32]; 9.18 upbm affinity estimate (log intensity, higher = more binding, comparable within an allelic series) in test [33]; 9.44 upbm affinity estimate (log intensity, higher = more binding, comparable within an allelic series) in test [12]; 13 upbm affinity estimate (log intensity, higher = more binding, comparable within an allelic series) in [14]. Further, the binding signal was 12.8 upbm affinity estimate (log intensity, higher = more binding, comparable within an allelic series) in test [34]; 9.52 upbm affinity estimate (log intensity, higher = more binding, comparable within an allelic series) in test [23]; 13 upbm affinity estimate (log intensity, higher = more binding, comparable within an allelic series) in [26].
Consider ACCAGCCC, for which the binding signal in test [1] was 8.23 upbm affinity estimate (log intensity, higher = more binding, comparable within an allelic series); in test [35], 9.73 upbm affinity estimate (log intensity, higher = more binding, comparable within an allelic series); in [14] it was 8.32 upbm affinity estimate (log intensity, higher = more binding, comparable within an allelic series); in [38] it was 9.8 upbm affinity estimate (log intensity, higher = more binding, comparable within an allelic series); in test [39], 9.71 upbm affinity estimate (log intensity, higher = more binding, comparable within an allelic series); in test [40], 9.62 upbm affinity estimate (log intensity, higher = more binding, comparable within an allelic series). Moreover, the binding signal in test [26] is 8.17 upbm affinity estimate (log intensity, higher = more binding, comparable within an allelic series).
For the sequence TAATCTGA, the binding signal in test [1] was 12.9 upbm affinity estimate (log intensity, higher = more binding, comparable within an allelic series); in test [31] it was 10.3 upbm affinity estimate (log intensity, higher = more binding, comparable within an allelic series); in test [14] it was 12.8 upbm affinity estimate (log intensity, higher = more binding, comparable within an allelic series); in [26], 12.6 upbm affinity estimate (log intensity, higher = more binding, comparable within an allelic series).
